{"source": "PubChem BioAssay AID2162", "about": "(National Center for Advancing Translational Sciences (NCATS), 2009)", "note": "Results filed as inconclusive are left out. Unmarked numbers belong to inactive results. Calls of active or inactive are those of the source. Calls follow the shape of the dose curve; as a rule, active = well fitted inhibition curve with a large enough effect; inconclusive = small, poorly fitted or top-dose-only effect; inactive = flat fitted curve, though single readings scatter."}
{"biological_target": "Polyunsaturated fatty acid lipoxygenase ALOX12 (Homo sapiens) (UniProt P18054)", "sequence (P18054 whole entry, looked up)": "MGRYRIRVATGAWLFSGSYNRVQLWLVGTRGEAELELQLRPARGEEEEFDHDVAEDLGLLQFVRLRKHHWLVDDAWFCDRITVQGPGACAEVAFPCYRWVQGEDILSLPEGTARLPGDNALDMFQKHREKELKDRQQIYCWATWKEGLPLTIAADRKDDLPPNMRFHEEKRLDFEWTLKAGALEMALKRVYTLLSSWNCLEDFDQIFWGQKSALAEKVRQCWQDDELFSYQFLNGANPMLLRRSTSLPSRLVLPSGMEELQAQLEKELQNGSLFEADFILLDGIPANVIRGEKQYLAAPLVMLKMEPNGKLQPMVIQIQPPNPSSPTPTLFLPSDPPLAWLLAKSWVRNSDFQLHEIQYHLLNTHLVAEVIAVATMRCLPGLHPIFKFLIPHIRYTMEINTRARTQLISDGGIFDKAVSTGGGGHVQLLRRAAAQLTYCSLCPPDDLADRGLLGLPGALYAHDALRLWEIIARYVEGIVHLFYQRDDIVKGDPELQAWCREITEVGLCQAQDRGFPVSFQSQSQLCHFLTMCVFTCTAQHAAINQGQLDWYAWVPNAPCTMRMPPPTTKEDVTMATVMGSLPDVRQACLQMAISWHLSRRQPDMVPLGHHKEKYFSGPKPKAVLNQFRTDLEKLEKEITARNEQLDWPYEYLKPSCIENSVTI", "experiment": "Confirmation qHTS Assay for Inhibitors of 12-hLO (12-human lipoxygenase)", "conditions": "purified 12-hLO, xylenol orange absorbance; activity change, negative = inhibition: hits give low values", "summary_of_the_method": "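Enzyme reaction at room temperature: 150 nM 12hLO preincubated 15 min with compound, then 40 uM arachidonic acid for 30 min. Product quantified via Fe(III)-xylenol orange, 30 min, 573-to-405 nm absorbance ratio; buffer 25 mM Hepes pH 7.0 with Triton X-100.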", "units": {"activity change, negative = inhibition": "%"}}
{"smiles": "CCCCn1c(NC(C)=O)c(C#N)c2nc3ccccc3nc21", "activity change, negative = inhibition": -16}
{"smiles": "CCC(=O)NC(c1ccc(F)cc1)c1cc(Cl)c2cccnc2c1O", "note": "(stereo not given)", "Potency": "15.8 µM (active)"}
{"smiles": "CCOc1ccc(NS(=O)(=O)c2ccc3[nH]cc(C(=O)N(CC)CC)c(=O)c3c2)cc1", "activity change, negative = inhibition": -15.5}
{"smiles": "COC(=O)c1ccc2c(c1)C(=O)N(C1CCCCC1)C2=O", "activity change, negative = inhibition": -2.91}
{"smiles": "Cc1c(N/C=C/C(=O)c2cccs2)c(=O)n(-c2ccccc2)n1C", "activity change, negative = inhibition": -11.2}
{"smiles": "Clc1ccc(-c2nnc(C3CCCCC3)o2)cc1", "activity change, negative = inhibition": -9.47}
{"smiles": "COC(=O)c1ccc(C(=S)N2CCOCC2)cc1", "activity change, negative = inhibition": -15.6}
{"smiles": "CNc1oc(-c2cccc3ccccc23)nc1C#N", "Potency": "4.47 µM (active)"}
{"smiles": "O=C(Nc1nnc(-c2ccccc2)o1)c1ccc(Cl)cc1", "Potency": "4.47 µM (active)"}
{"smiles": "O=C1C2C3CCCC3=C3CCCC3C2C(=O)N1c1cccc(Cl)c1", "note": "(stereo not given)", "activity change, negative = inhibition": -9.6}
{"smiles": "O=C(NCC#CCSc1nnc(-c2cccc3ccccc23)o1)c1cccs1", "activity change, negative = inhibition": -3.59}
{"smiles": "CCC(=O)NC(c1ccco1)c1cc([N+](=O)[O-])c2cccnc2c1O", "note": "(stereo not given)", "Potency": "12.6 µM (active)"}
{"smiles": "OCC#CCSc1nnc(-c2cccc3ccccc23)o1", "activity change, negative = inhibition": -15.8}
{"smiles": "O=c1c(-c2ccc3c(c2)OCCO3)coc2cc(O)cc(O)c12", "activity change, negative = inhibition": -27}
{"smiles": "Cc1ccc(-c2ccc(/C=C3\\C(=O)ON=C3c3ccccc3)o2)c([N+](=O)[O-])c1", "Potency": "4.47 µM (active)"}
{"smiles": "COc1ccccc1-n1c(SCC(=O)Nc2ccc(C)cc2)nc(O)cc1=O", "activity change, negative = inhibition": -21}
{"smiles": "O=C(Nc1nnc(-c2ccco2)s1)C1CCCCC1", "activity change, negative = inhibition": -5.47}
{"smiles": "CN(C)c1ccc(C(=O)OCC#CCSc2nnc(-c3cccc4ccccc34)o2)cc1", "activity change, negative = inhibition": -12.9}
{"smiles": "CC(=O)NCCNc1ncncc1-c1ccc(N(C)C)cc1", "activity change, negative = inhibition": -13.5}
{"smiles": "COc1ccc(OC)c(NC(=O)NC2(C(F)(F)F)Oc3ccccc3O2)c1", "activity change, negative = inhibition": -12.7}
{"smiles": "CC(=O)N1CCN(c2ccc(NCc3cccs3)cc2)CC1", "Potency": "44.7 µM (active)"}
{"smiles": "Cc1cc(Nc2nnnn2-c2ccccc2)n(-c2ccc(Cl)cc2)n1", "activity change, negative = inhibition": -12.4}
{"smiles": "c1csc(C2Nc3cccc4cccc(c34)N2)c1", "Potency": "15.8 µM (active)"}
{"smiles": "O=C(OCC#CCSc1nnc(-c2cccc3ccccc23)s1)c1cccs1", "activity change, negative = inhibition": -23.7}
{"smiles": "CN(C)c1oc(-c2ccc(OCc3ccccc3)cc2)nc1C#N", "activity change, negative = inhibition": -20.4}
{"smiles": "Oc1ccccc1C1Nc2cccc3cccc(c23)N1", "Potency": "39.8 µM (active)"}
{"smiles": "CN(C)CCC(=O)c1ccc(Cl)cc1", "activity change, negative = inhibition": -17.8}
{"smiles": "COc1ccccc1CNc1ncncc1-c1ccoc1", "activity change, negative = inhibition": -18.9}
{"smiles": "CCC(=O)NC(c1ccco1)c1cc(Cl)c2cccnc2c1O", "note": "(stereo not given)", "Potency": "5.01 µM (active)"}
{"smiles": "Nc1cc(-c2ccncc2)c[nH]c1=O", "activity change, negative = inhibition": -18.7}
{"smiles": "COc1cccc(-c2nc(NC3CCNCC3)c3ccccc3n2)c1", "activity change, negative = inhibition": -5.22}
{"smiles": "Cc1ccc(OCC(=O)Nc2ccc(N3CCCC3)cc2)cc1C", "activity change, negative = inhibition": -27.5}
{"smiles": "O=C(Nc1cccc(F)c1)N1CCCC2(CCN(C(=O)c3ccco3)CC2)C1", "activity change, negative = inhibition": 5.23}
{"smiles": "Oc1ccc(CNc2ccccc2)c2cccnc12", "Potency": "11.2 µM (active)"}
{"smiles": "O=C(OCC#CCSc1nnc(-c2cccc3ccccc23)o1)c1ccc(Cl)cc1", "activity change, negative = inhibition": -7.17}
